{"source": "the supplement of paper PMC8728848", "binders": {"B1": {"name": "PX9937D-bvu-500-26-500 (Bacteroides vulgatus) (protein)", "chain": "DPVSDITDLNYWKTPEQFDSFVFGLHSRFRSHSWNMFLLGEARSDVFGGIPFGGEATQGMERFPYNTLNAENPGISGFGDLYQNINQMNLFISRTLHTDVLTESARNYYLGQVYGLRAYYMYQLYRSWGDVVFTEEPSLGFEVGKLAKAATPAAEIFEQVKKDIESSLSYFGSDYTIKEKKSLWSKAATLMLKADVYLWSAHRDGGEGDARTAKNALVDIQNNISRSNLDLMDTYQGVFAYDNKGNKEIIFTIHNELFEYNLWNGNNDLFPQADYLGKFYNADGTLINTSVENNFGIMRLMVKLENFKKFLPGDTRRDVTLKDVYNKVENGKLELVGVYPHKYWGVMNGSTRVRCDDYPIYRYSDLLLMLAEAKVLLGEDPATEINRVRRRAFGDAYDASTVGFPNQEVDKRPADAVLQERLFEFMLEGKRWYDLRRFGDSYVLDYTPAEPARLLWPINQGALTNNPLLKQTVGY"}}, "experiment_in_all_cases": "glycan array binding signal (z-score within array); higher = stronger binding", "details_in_all_cases": "glycan notation: IUPAC condensed, linker removed", "key": {"Fuc(a1-2)Gal(b1-3)GlcNAc": {"target": "Fuc(a1-2)Gal(b1-3)GlcNAc", "method_in_brief": "(§1)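 Columns mapping to the same glycan were averaged after glycan names were converted to IUPAC-condensed notation. The data come from 3228 arrays in the Consortium for Functional Glycomics database, limited to those with an available protein sequence. Binding is reported as a within-array Z-score averaged across arrays of one protein sequence and across linkers.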"}, "[1]": {"target": "Fuc(a1-2)Gal(b1-3)GlcNAc(b1-3)Gal(b1-4)Glc", "method_in_brief": "as §1"}, "Fuc(a1-2)Gal(b1-4)Glc": {"target": "Fuc(a1-2)Gal(b1-4)Glc", "method_in_brief": "as §1"}, "[2]": {"target": "Fuc(a1-2)Gal(b1-4)GlcNAc(b1-2)Man(a1-3)[Fuc(a1-2)Gal(b1-4)GlcNAc(b1-2)Man(a1-6)]Man(b1-4)GlcNAc(b1-4)[Fuc(a1-6)]GlcNAc", "method_in_brief": "as §1"}, "[3]": {"target": "Fuc(a1-2)Gal(b1-4)GlcNAc(b1-2)[Fuc(a1-2)Gal(b1-4)GlcNAc(b1-4)]Man(a1-3)[Fuc(a1-2)Gal(b1-4)GlcNAc(b1-2)Man(a1-6)]Man(b1-4)GlcNAc(b1-4)GlcNAc", "method_in_brief": "as §1"}, "[4]": {"target": "Fuc(a1-2)Gal(b1-4)GlcNAc(b1-3)[Fuc(a1-3)[Gal(b1-4)]GlcNAc(b1-6)]Gal(b1-4)Glc", "method_in_brief": "as §1"}, "[5]": {"target": "Fuc(a1-2)Gal(b1-4)[Fuc(a1-3)]GlcNAc(b1-2)Man(a1-3)[Fuc(a1-2)Gal(b1-4)[Fuc(a1-3)]GlcNAc(b1-2)Man(a1-6)]Man(b1-4)GlcNAc(b1-4)[Fuc(a1-6)]GlcNAc", "method_in_brief": "as §1"}, "[6]": {"target": "Fuc(a1-2)[Gal(a1-3)]Gal(b1-3)GlcNAc(b1-3)GalNAc", "method_in_brief": "as §1"}, "[7]": {"target": "Fuc(a1-2)[Gal(a1-3)]Gal(b1-4)[Fuc(a1-3)]GlcNAc", "method_in_brief": "as §1"}, "[8]": {"target": "Fuc(a1-2)[GalNAc(a1-4)]Gal(b1-4)GlcNAc", "method_in_brief": "as §1"}, "[9]": {"target": "Fuc(a1-3)[Gal(b1-4)]GlcNAc(b1-2)Man(a1-3)[Fuc(a1-3)[Gal(b1-4)]GlcNAc(b1-2)Man(a1-6)]Man(b1-4)GlcNAc(b1-4)GlcNAc", "method_in_brief": "as §1"}, "[10]": {"target": "Fuc(a1-3)[Gal(b1-4)]GlcNAc(b1-3)GalNAc", "method_in_brief": "as §1"}, "[11]": {"target": "Fuc(a1-3)[Gal3S(b1-4)]GlcNAc6S", "method_in_brief": "as §1"}, "[12]": {"target": "Gal(a1-3)Gal(b1-3)GlcNAc(b1-2)Man", "method_in_brief": "as §1"}, "[13]": {"target": "Gal(a1-3)Gal(b1-4)GlcNAc(b1-3)GalNAc", "method_in_brief": "as §1"}, "[14]": {"target": "Gal(a1-3)[Gal(a1-4)]Gal(b1-4)GlcNAc", "method_in_brief": "as §1"}, "[15]": {"target": "Gal(a1-4)Gal(b1-4)GlcNAc(b1-2)Man(a1-3)[Gal(a1-4)Gal(b1-4)GlcNAc(b1-2)Man(a1-6)]Man(b1-4)GlcNAc(b1-4)GlcNAc", "method_in_brief": "as §1"}, "Gal(b1-3)Gal(b1-4)GlcNAc": {"target": "Gal(b1-3)Gal(b1-4)GlcNAc", "method_in_brief": "as §1"}, "[16]": {"target": "Gal(b1-3)GlcNAc(b1-2)Man(a1-3)[Gal(b1-3)GlcNAc(b1-2)Man(a1-6)]Man(b1-4)GlcNAc(b1-4)GlcNAc", "method_in_brief": "as §1"}, "[17]": {"target": "Gal(b1-3)[Fuc(a1-4)]GlcNAc(b1-3)Gal(b1-4)[Fuc(a1-3)]GlcNAc", "method_in_brief": "as §1"}, "[18]": {"target": "Gal(b1-4)GalNAc(b1-3)[Fuc(a1-2)]Gal(b1-4)GlcNAc", "method_in_brief": "as §1"}, "[19]": {"target": "Gal(b1-4)GlcNAc(b1-2)[Gal(b1-4)GlcNAc(b1-6)]Man(a1-6)[GlcNAc(b1-4)][Gal(b1-4)GlcNAc(b1-2)[Gal(b1-4)GlcNAc(b1-4)]Man(a1-3)]Man(b1-4)GlcNAc(b1-4)[Fuc(a1-6)]GlcNAc", "method_in_brief": "as §1"}, "[20]": {"target": "Gal(b1-4)GlcNAc(b1-3)Gal(b1-4)GlcNAc(b1-3)Gal(b1-4)GlcNAc(b1-3)Gal(b1-4)GlcNAc(b1-3)Gal(b1-4)GlcNAc(b1-3)Gal(b1-4)GlcNAc(b1-2)Man(a1-3)[Gal(b1-4)GlcNAc(b1-3)Gal(b1-4)GlcNAc(b1-3)Gal(b1-4)GlcNAc(b1-3)Gal(b1-4)GlcNAc(b1-3)Gal(b1-4)GlcNAc(b1-3)Gal(b1-4)GlcNAc(b1-2)Man(a1-6)]Man(b1-4)GlcNAc(b1-4)GlcNAc", "method_in_brief": "as §1"}, "[21]": {"target": "Gal3S(b1-4)[Fuc(a1-3)]Glc6S", "method_in_brief": "as §1"}, "Gal3S6S(b1-4)GlcNAc6S": {"target": "Gal3S6S(b1-4)GlcNAc6S", "method_in_brief": "as §1"}, "Gal6S(b1-3)GlcNAc": {"target": "Gal6S(b1-3)GlcNAc", "method_in_brief": "as §1"}, "GalNAc(b1-3)GalNAc": {"target": "GalNAc(b1-3)GalNAc", "method_in_brief": "as §1"}}, "note": "The sample as a whole holds a higher share of the strongest signals than the screen did."}
{"binder": "B1", "values": [{"measurement": "glycan array binding signal (z-score)", "setting": "Fuc(a1-2)Gal(b1-3)GlcNAc", "result": -0.32}, {"measurement": "glycan array binding signal (z-score)", "setting": "[1]", "result": -0.541}, {"measurement": "glycan array binding signal (z-score)", "setting": "Fuc(a1-2)Gal(b1-4)Glc", "result": -0.401}, {"measurement": "glycan array binding signal (z-score)", "setting": "[2]", "result": 2.63}, {"measurement": "glycan array binding signal (z-score)", "setting": "[3]", "result": 0.277}, {"measurement": "glycan array binding signal (z-score)", "setting": "[4]", "result": -0.243}, {"measurement": "glycan array binding signal (z-score)", "setting": "[5]", "result": 5.16}, {"measurement": "glycan array binding signal (z-score)", "setting": "[6]", "result": -0.226}, {"measurement": "glycan array binding signal (z-score)", "setting": "[7]", "result": -0.096}, {"measurement": "glycan array binding signal (z-score)", "setting": "[8]", "result": 1.69}, {"measurement": "glycan array binding signal (z-score)", "setting": "[9]", "result": 6.27}, {"measurement": "glycan array binding signal (z-score)", "setting": "[10]", "result": -0.063}, {"measurement": "glycan array binding signal (z-score)", "setting": "[11]", "result": 0.002}, {"measurement": "glycan array binding signal (z-score)", "setting": "[12]", "result": 4.49}, {"measurement": "glycan array binding signal (z-score)", "setting": "[13]", "result": -0.404}, {"measurement": "glycan array binding signal (z-score)", "setting": "[14]", "result": 2.38}, {"measurement": "glycan array binding signal (z-score)", "setting": "[15]", "result": 9.96}, {"measurement": "glycan array binding signal (z-score)", "setting": "Gal(b1-3)Gal(b1-4)GlcNAc", "result": -0.412}, {"measurement": "glycan array binding signal (z-score)", "setting": "[16]", "result": 4.38}, {"measurement": "glycan array binding signal (z-score)", "setting": "[17]", "result": -0.383}, {"measurement": "glycan array binding signal (z-score)", "setting": "[18]", "result": -0.3}, {"measurement": "glycan array binding signal (z-score)", "setting": "[19]", "result": 5.5}, {"measurement": "glycan array binding signal (z-score)", "setting": "[20]", "result": 2.58}, {"measurement": "glycan array binding signal (z-score)", "setting": "[21]", "result": 0.78}, {"measurement": "glycan array binding signal (z-score)", "setting": "Gal3S6S(b1-4)GlcNAc6S", "result": 0.182}, {"measurement": "glycan array binding signal (z-score)", "setting": "Gal6S(b1-3)GlcNAc", "result": 1.2}, {"measurement": "glycan array binding signal (z-score)", "setting": "GalNAc(b1-3)GalNAc", "result": -0.663}]}
